# Results reported in ChEMBL document CHEMBL1961873, “Compounds: GSK PKIS; Assays: Nanosyn kinase panel” (2012).
# “And” between values parts separate entries of the source, which are not always exact repeats. Identical values can stand only once.
# Target: Platelet-derived growth factor receptor beta (Homo sapiens) (UniProt P09619)
# Settings: at 1 µM
# 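Further: each value is a mean percent inhibition.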
# Sequence of Platelet-derived growth factor receptor beta (Homo sapiens) (P09619 whole entry): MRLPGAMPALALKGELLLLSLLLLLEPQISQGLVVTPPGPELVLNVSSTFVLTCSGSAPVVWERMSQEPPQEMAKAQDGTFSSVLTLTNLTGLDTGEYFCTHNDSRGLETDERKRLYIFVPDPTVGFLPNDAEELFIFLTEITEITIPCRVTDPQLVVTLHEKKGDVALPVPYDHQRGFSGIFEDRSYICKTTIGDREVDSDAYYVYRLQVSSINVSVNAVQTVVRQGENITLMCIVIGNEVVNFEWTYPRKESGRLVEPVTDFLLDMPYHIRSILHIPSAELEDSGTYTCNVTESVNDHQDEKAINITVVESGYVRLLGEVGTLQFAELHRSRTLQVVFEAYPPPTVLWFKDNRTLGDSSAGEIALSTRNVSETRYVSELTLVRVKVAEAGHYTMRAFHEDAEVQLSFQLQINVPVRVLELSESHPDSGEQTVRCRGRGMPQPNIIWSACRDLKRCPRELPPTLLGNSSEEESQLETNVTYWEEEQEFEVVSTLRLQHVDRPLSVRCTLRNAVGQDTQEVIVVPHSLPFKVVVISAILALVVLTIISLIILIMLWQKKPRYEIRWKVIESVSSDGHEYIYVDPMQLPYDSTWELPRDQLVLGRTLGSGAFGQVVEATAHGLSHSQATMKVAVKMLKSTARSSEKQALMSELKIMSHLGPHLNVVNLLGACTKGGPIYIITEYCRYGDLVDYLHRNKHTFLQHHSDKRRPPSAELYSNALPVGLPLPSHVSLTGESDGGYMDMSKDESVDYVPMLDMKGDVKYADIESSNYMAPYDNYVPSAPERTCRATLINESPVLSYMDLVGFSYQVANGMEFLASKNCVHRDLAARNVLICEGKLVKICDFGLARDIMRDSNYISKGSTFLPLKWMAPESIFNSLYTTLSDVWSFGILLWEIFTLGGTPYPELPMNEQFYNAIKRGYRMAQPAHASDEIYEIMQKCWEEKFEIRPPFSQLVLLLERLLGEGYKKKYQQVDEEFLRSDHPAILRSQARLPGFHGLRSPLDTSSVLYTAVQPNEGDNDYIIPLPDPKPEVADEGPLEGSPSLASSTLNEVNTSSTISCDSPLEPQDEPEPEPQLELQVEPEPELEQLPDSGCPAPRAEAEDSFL
row,SMILES,inhibition
1,Cc1nnc(-c2cccc(-c3ccc(C(=O)NCC4CC4)cc3)c2)o1,8.15%
2,N#Cc1ccc2c(-c3ccnc(NC4CC4)n3)c(-c3ccc(F)cc3)nn2c1,16.8%
3,O=C(O[C@H]1CN[C@H](C#Cc2cc3ncnc(Nc4ccc(OCc5cccc(F)c5)c(Cl)c4)c3s2)C1)N1CCOCC1,5.35%
4,COc1c(C(N)=O)cc(-c2ccc(Cl)cc2)cc1-c1ccc(S(N)(=O)=O)cc1,1.5%
5,Cc1ccc(-c2cc3c(NC(=O)C4CC4)ncnc3o2)cc1,24.5%
6,COc1cccc(Nc2nccc(-c3cnn4ncccc34)n2)c1,70%
7,NS(=O)(=O)c1cccc(N/C=C2\C(=O)Nc3ccccc32)c1,22.3%
8,c1ccc(-c2n[nH]cc2-c2ccnc(-c3ccc(OCCn4ccnc4)cc3)c2)nc1,65.6%
9,CS(=O)(=O)Nc1ccc(-c2ccc3c(NC(=O)C4CC4)n[nH]c3c2)cc1,8.42%
10,CCOc1ccc2c(-c3ccnc(Nc4cc(OC)cc(C(F)(F)F)c4)n3)cnn2n1,29.3%
11,COC(=O)Nc1nc2cc(Oc3ccc(NC(=O)Nc4ccccc4)cc3)ccc2[nH]1,20.8%
12,CCS(=O)(=O)c1ccc(OC)c(Nc2ncc(-c3cccc(F)c3)o2)c1,83.5%
13,CC(C)c1ccc(-c2cc(-c3c[nH]nc3-c3ccccn3)ccn2)cc1,11.4%
14,CN1CCN(Cc2ccc(-c3cc4ncnc(Nc5ccc(OCc6cccc(F)c6)c(Cl)c5)c4s3)o2)CC1,6.41% and 13%
15,NS(=O)(=O)c1ccc(N/N=C2\C(=O)Nc3cccc(CCc4ccncc4)c32)cc1,58.5%
16,Cc1cc(O)cc(C)c1/C=C/c1cncc(C(N)=O)c1,42%

row,SMILES,inhibition
1,O=C1Nc2ccccc2/C1=C1\CCc2cc(O)ccc21,47.9%
2,Nc1nccc(-c2c(-c3ccc(F)cc3)ncn2C2CCNCC2)n1,32% and 25.6%
3,COc1cc(N2CCN(C(C)C)CC2)ccc1Nc1nc(Nc2cccc(F)c2C(=O)O)c2cc[nH]c2n1,6.82%
4,CN(c1ccc(NC(=O)NCCN2CCOCC2)cc1)c1ccnc(Nc2ccc(CS(C)(=O)=O)cc2)n1,77.1%
5,N#Cc1cccc(Nc2ncc(-c3ccccc3)o2)c1,26.1%
6,O=C(O[C@H]1CN[C@H](C#Cc2cc3ncnc(Nc4ccc5c(cnn5Cc5ccccc5)c4)c3s2)C1)N1CCOCC1,6.66%
7,CNC(=O)c1sc(-n2cnc3cc(OC)c(OC)cc32)cc1OCc1ccccc1C(F)(F)F,44.2%
8,c1cnn2ncc(-c3ccnc(NCCCN4CCOCC4)n3)c2c1,4.61%
9,COc1ccccc1-c1cc(/C=C2\C(=O)Nc3ncc(Br)cc32)cc(Br)c1O,11.6%
10,CS(=O)(=O)CCNCc1ccc(-c2ccc3ncnc(Nc4ccc(OCc5ccccc5)cc4)c3c2)o1,4.72%
11,Fc1ccc(Nc2nccc(-c3c(-c4ccc(C(F)(F)F)cc4)nn4ncccc34)n2)cc1F,3.62%
12,NC(=O)c1ccc2c(-c3ccnc(NCCCO)n3)c(-c3ccc(F)cc3)nn2c1,18.2%
13,COC(=O)Nc1nc2ccc(Oc3ccc(NC(=O)Nc4cc(C(F)(F)F)ccc4F)cc3)cc2s1,55.9%
14,CS(=O)(=O)CCNCc1ccoc1-c1ccc2ncnc(Nc3ccc(OCc4ccccc4)cc3)c2c1,5.15%
15,COc1cccc(-n2ncc3c(N/N=C/c4ccc(C(=O)NCCN(C)C)cc4)ncnc32)c1,77.6%
